Inconclusive results are not listed. The source made the active and inactive calls. The call rests on the fitted dose curve; in most records, active means well fitted curve in the direction sought with a large enough effect; inconclusive means small, poorly fitted or top-dose-only effect, or another doubt; inactive means no such curve, though single readings can be large; an effect the other way counts as inactive or inconclusive. Where a SMILES comes first, the peptide text is derived from it. [ ]: non-standard residue; d: D form. ξ: configuration not given here. ξTyr(βOH) = NC(C(=O)O)C(O)c1ccc(O)cc1
Legend:
CRL-7250 = normal cell line; assay: Cytotoxic Profiling of Annotated Libraries Using Quantitative High-Throughput Screening (AID 1296008); details: Five cell lines viability, CellTiter-Glo ATP luminescence, 48-72 h; max response: stronger effect = lower value; further: nearly all actives have a fitted effect of over 60% in size; on max response: on the % scale 0 is the no-effect control and ±100 the full control effect
Method in brief: (§1)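 Compounds were pin-transferred onto cells and incubated 48 or 72 hr at 37 degree Celsius, 95% humidity. CellTiter-Glo was added, plates sat 10 min at room temperature, then ATP-coupled luminescence was imaged as the viability read-out.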

HEK293 = assay: as above; details: Five cell lines viability, CellTiter-Glo ATP luminescence, 48-72 h; max response: stronger effect = lower value
Method in brief: as §1

HaCat [1] = assay: as above; details: Five cell lines viability, CellTiter-Glo ATP luminescence, 48-72 h; max response: stronger effect = lower value
Method in brief: as §1

KB-3-1 = assay: as above; details: Five cell lines viability, CellTiter-Glo ATP luminescence, 48-72 h; max response: stronger effect = lower value
Method in brief: as §1

NIH3T3 [2] = assay: as above; details: Five cell lines viability, CellTiter-Glo ATP luminescence, 48-72 h; max response: stronger effect = lower value
Method in brief: as §1

HACAT [3] = assay: qHTS assay to identify novel small-molecules to repurpose for Merkel cell carcinoma treatment (AID 1296009); details: MCC and control cell lines, CellTiter-Glo viability, 72 h; at 44.8 µM (top of the series) unless noted; further: nearly all actives have a fitted effect of over 60% in size
Method in brief: (§2)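 Luminescence from CellTiter-Glo, read 10 min after addition at room temperature, reported viability following a 72 hr, 37 degree celsius treatment with NPC or MIPE compounds in titration; values normalized to plate controls.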

NIH3T3 [4] = assay: as above; details: MCC and control cell lines, CellTiter-Glo viability, 72 h; at 44.8 µM (top of the series) unless noted
Method in brief: as §2

C33A = assay: Primary qHTS to identify gynecologic anti-cancer compounds using libraries of approved drugs and bioactive compounds (AID 1345084); details: Gynecologic cancer cell panel viability, ATPlite luminescence, 48 h; series mostly up to 57.5 µM; further: on the % scale 0 is the no-effect control and ±100 the full control effect; nearly all actives have a fitted effect of over 55% in size
Method in brief: (§3)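 48 h compound exposure at 37 C, 5% CO2; five-point qHTS. ATPlite luminescence readout of cell ATP.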

CAOV3 = assay: as above; details: Gynecologic cancer cell panel viability, ATPlite luminescence, 48 h; series mostly up to 57.5 µM
Method in brief: as §3

CASKI = assay: as above; details: Gynecologic cancer cell panel viability, ATPlite luminescence, 48 h; series mostly up to 57.5 µM
Method in brief: as §3

Es-2 = assay: as above; details: Gynecologic cancer cell panel viability, ATPlite luminescence, 48 h; series mostly up to 57.5 µM
Method in brief: as §3

HeLa = assay: as above; details: Gynecologic cancer cell panel viability, ATPlite luminescence, 48 h; series mostly up to 57.5 µM
Method in brief: as §3

Hek293T = assay: as above; details: Gynecologic cancer cell panel viability, ATPlite luminescence, 48 h, control line for the selectivity index; series mostly up to 57.5 µM
Method in brief: as §3

JEG-3 = assay: as above; details: Gynecologic cancer cell panel viability, ATPlite luminescence, 48 h; series mostly up to 57.5 µM
Method in brief: as §3

C[C@]1(OC(=O)/C=C/c2ccc(O)cc2)C[C@@H](O)[C@]2(O)C=CO[C@@H](O[C@@H]3O[C@H](CO)[C@@H](O)[C@H](O)[C@H]3O)C12 (some centres undefined)
inactive: max response (CRL-7250) 4.79% | max response (HEK293) -2.23% | outcome (HaCat [1]) | max response (KB-3-1) 6.86% | outcome (NIH3T3 [2]) | outcome (HACAT [3]) inactive [at 17.4 µM] | outcome (NIH3T3 [4]) inactive [at 17.4 µM] | Potency (C33A) | Potency (CAOV3) | outcome (CASKI) | Potency (Es-2) | Potency (HeLa) | Potency (Hek293T) | Potency (JEG-3)

Cc1c(Cc2ccc3ccccc3n2)c2cc(F)ccc2n1CC(=O)O
inactive: max response (CRL-7250) -9.45% | max response (HEK293) 0.378% | outcome (HaCat [1]) | max response (KB-3-1) 7.66% | outcome (NIH3T3 [2]) | outcome (HACAT [3]) | outcome (NIH3T3 [4]) | Potency (C33A) | Potency (CAOV3) | outcome (CASKI) | Potency (Es-2) | Potency (HeLa) | Potency (Hek293T) | Potency (JEG-3)

COC(=O)c1ccccc1O[C@@H]1O[C@H](CO[C@@H]2OC[C@@H](O)[C@H](O)[C@H]2O)[C@@H](O)[C@H](O)[C@H]1O
inactive: max response (CRL-7250) 0.973% | max response (HEK293) 4.14% | outcome (HaCat [1]) | max response (KB-3-1) -2.26% | outcome (NIH3T3 [2]) | outcome (HACAT [3]) inactive [at 17.4 µM] | outcome (NIH3T3 [4]) inactive [at 17.4 µM] | Potency (C33A) | Potency (CAOV3) | outcome (CASKI) | Potency (Es-2) | Potency (HeLa) | Potency (Hek293T) | Potency (JEG-3)

C[C@@H]1C[C@@H](O)[C@@]2(CO)C(CO)=CCC[C@@H]2[C@@]12C[C@@H](c1ccoc1)OC2=O
inactive: outcome (CRL-7250) | max response (HEK293) 4.88% | outcome (HaCat [1]) | max response (KB-3-1) 4% | outcome (NIH3T3 [2]) | outcome (HACAT [3]) | outcome (NIH3T3 [4]) | Potency (C33A) | Potency (CAOV3) | outcome (CASKI) | Potency (Es-2) | Potency (HeLa) | Potency (Hek293T) | Potency (JEG-3)

COc1ccc(/C=C/C(=O)O[C@@H]2[C@@H](O[C@@H]3O[C@H](CO)[C@@H](O)[C@H](O)[C@H]3O)[C@@H](O)[C@H](O[C@H]3C4C=CO[C@@H](O[C@@H]5O[C@H](CO)[C@@H](O)[C@H](O)[C@H]5O)C4[C@@]4(CO)O[C@@H]34)O[C@H]2C)cc1 (some centres undefined)
inactive: max response (CRL-7250) -8.31% | max response (HEK293) -3.69% | outcome (HaCat [1]) | max response (KB-3-1) -1.62% | outcome (NIH3T3 [2]) | outcome (HACAT [3]) inactive [at 9.27 µM] | outcome (NIH3T3 [4]) inactive [at 9.27 µM] | activity change, negative = cytotoxicity (C33A) -3.09% [at 11.6 µM] | activity change, negative = cytotoxicity (CAOV3) -4.58% [at 11.6 µM] | activity change, negative = cytotoxicity (CASKI) 6.26% [at 11.6 µM] | activity change, negative = cytotoxicity (Es-2) 3.1% [at 11.6 µM] | activity change, negative = cytotoxicity (HeLa) 5.69% [at 11.6 µM] | activity change, negative = cytotoxicity (Hek293T) 2.2% [at 11.6 µM] | activity change, negative = cytotoxicity (JEG-3) 7.02% [at 11.6 µM]

CCC1=C(C)C(=O)C(C)CC12C(=O)CCC2C(=O)O (centres undefined)
inactive: max response (CRL-7250) -4.23% | max response (HEK293) -5.13% | outcome (HaCat [1]) | max response (KB-3-1) 0.468% | outcome (NIH3T3 [2]) | outcome (HACAT [3]) | outcome (NIH3T3 [4]) | Potency (C33A) | Potency (CAOV3) | outcome (CASKI) | Potency (Es-2) | Potency (HeLa) | Potency (Hek293T) | Potency (JEG-3)

COc1cc(C)c(C(=O)OC2C(C)OC(OC3CCC(C)C4C3C=C(C)C3/C(C)=C\CC/C(C)=C/C5(C)C=C(C(=O)O)C(C)CC56OC(=O)/C(=C(\O)C34C)C6=O)C(O)C2O)c(OC)c1 (centres undefined)
inactive: outcome (CRL-7250) | max response (HEK293) -1.11% | outcome (HaCat [1]) | max response (KB-3-1) -3.91% | outcome (NIH3T3 [2]) | outcome (HACAT [3]) inactive [at 9.27 µM] | outcome (NIH3T3 [4]) inactive [at 9.27 µM] | activity change, negative = cytotoxicity (C33A) 17.6% [at 11.6 µM] | activity change, negative = cytotoxicity (CAOV3) 11.9% [at 11.6 µM] | activity change, negative = cytotoxicity (CASKI) 0.731% [at 11.6 µM] | activity change, negative = cytotoxicity (Es-2) 6.73% [at 11.6 µM] | activity change, negative = cytotoxicity (HeLa) -3.64% [at 11.6 µM] | activity change, negative = cytotoxicity (Hek293T) 6.05% [at 11.6 µM] | activity change, negative = cytotoxicity (JEG-3) -0.361% [at 11.6 µM]

COc1ccc(C2(O)c3ccccc3NC(=O)C2OC)cc1 (centres undefined)
inactive: max response (CRL-7250) -6.47% | max response (HEK293) 1.57% | outcome (HaCat [1]) | max response (KB-3-1) 5.23% | outcome (NIH3T3 [2]) | outcome (HACAT [3]) | outcome (NIH3T3 [4]) | Potency (C33A) | Potency (CAOV3) | outcome (CASKI) | Potency (Es-2) | Potency (HeLa) | Potency (Hek293T) | Potency (JEG-3)

CC(C)C1NC(=O)CNC(=O)C2CCCN2C(=O)C(Cc2c[nH]c3ccccc23)NC(=O)CNC(=O)C(C(O)c2ccc(O)cc2)NC(=O)CNC1=O (centres undefined) (cyclo(G[ξTyr(βOH)]GWPGV); configuration not given here)
inactive: max response (CRL-7250) -8.12% | max response (HEK293) 1.2% | outcome (HaCat [1]) | max response (KB-3-1) 2.88% | outcome (NIH3T3 [2]) | outcome (HACAT [3]) inactive [at 17.4 µM] | outcome (NIH3T3 [4]) inactive [at 17.4 µM] | Potency (C33A) | Potency (CAOV3) | outcome (CASKI) | Potency (Es-2) | Potency (HeLa) | Potency (Hek293T) | Potency (JEG-3)

COC1OC(=O)C2=C1C1(C)CCCC(C)(C)C1CC2O (centres undefined)
inactive: max response (CRL-7250) -6.21% | max response (HEK293) 1.96% | outcome (HaCat [1]) | outcome (KB-3-1) | outcome (NIH3T3 [2]) | outcome (HACAT [3]) | outcome (NIH3T3 [4]) | Potency (C33A) | Potency (CAOV3) | outcome (CASKI) | Potency (Es-2) | Potency (HeLa) | Potency (Hek293T) | Potency (JEG-3)

CC(=O)O[C@@H]1[C@H](O[C@@H]2OC[C@](O)(CO)[C@H]2O)[C@@H](O[C@@H]2O[C@@H](C)[C@H](O)[C@@H](O[C@@H]3O[C@H](CO)[C@@H](O)[C@H](O)[C@H]3O)[C@H]2O)[C@H](OC(=O)[C@]23CCC(C)(C)C[C@H]2C2=CCC4[C@@]5(C)C[C@H](O)[C@H](O[C@@H]6O[C@H](C(=O)O)[C@@H](O)[C@H](O)[C@H]6O)[C@@](C)(C(=O)O)C5CC[C@@]4(C)[C@]2(C)CC3)O[C@@H]1C (some centres undefined)
inactive: max response (CRL-7250) -6.6% | max response (HEK293) -7.53% | outcome (HaCat [1]) | max response (KB-3-1) 3.25% | outcome (NIH3T3 [2]) | outcome (HACAT [3]) inactive [at 9.27 µM] | outcome (NIH3T3 [4]) inactive [at 9.27 µM] | activity change, negative = cytotoxicity (C33A) -1.36% [at 6.55 µM] | activity change, negative = cytotoxicity (CAOV3) 22.8% [at 6.55 µM] | activity change, negative = cytotoxicity (CASKI) 2.72% [at 6.55 µM] | activity change, negative = cytotoxicity (Es-2) 1.19% [at 6.55 µM] | activity change, negative = cytotoxicity (HeLa) -1.07% [at 6.55 µM] | activity change, negative = cytotoxicity (Hek293T) 4.41% [at 6.55 µM] | activity change, negative = cytotoxicity (JEG-3) -1.98% [at 6.55 µM]

From PubChem BioAssay (NCATS)
